# Assay outcomes deposited in PubChem by Broad Institute.
# INS-1E GSIS act: primary screen for activators of insulin secretion dependent on glucose, INS-1E cells, GLuc reporter luminescence; INS-1E GLuc reporter insulin secretion, 2-3 h; activation, % at 16.6 µM; 0.61% of 370,000 active; AID 743287;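 active = lowest replicate activation of at least 40%, so every replicate reaches that level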;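 note: 0% = median of neutral control wells and 100% = median of IBMX positive control wells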
# MITF act: increases MITF-driven TRPM1 promoter luciferase signal | activation, % at 12.5 µM | SK-MEL-5 TRPM1-promoter luciferase, 24 h; % of positive control, neutral wells = 0 | 0.75% of 300,000 active;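 active = mean activation of at least 80% with every replicate also reaching 80%; inconclusive = mean reaches 80% but some replicate falls short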;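 note: 0% = neutral control wells and 100% = parthenolide positive control wells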
# NSD2 HMT inh: inhibitors of human histone methyltransferase NSD2. inhibition, % at 12.5 µM. O96028. NSD2 peptide methylation, AlphaScreen, 120 min. 0.54% of 310,000 active. AID 743445
# Target sequence (O96028 whole entry, looked up): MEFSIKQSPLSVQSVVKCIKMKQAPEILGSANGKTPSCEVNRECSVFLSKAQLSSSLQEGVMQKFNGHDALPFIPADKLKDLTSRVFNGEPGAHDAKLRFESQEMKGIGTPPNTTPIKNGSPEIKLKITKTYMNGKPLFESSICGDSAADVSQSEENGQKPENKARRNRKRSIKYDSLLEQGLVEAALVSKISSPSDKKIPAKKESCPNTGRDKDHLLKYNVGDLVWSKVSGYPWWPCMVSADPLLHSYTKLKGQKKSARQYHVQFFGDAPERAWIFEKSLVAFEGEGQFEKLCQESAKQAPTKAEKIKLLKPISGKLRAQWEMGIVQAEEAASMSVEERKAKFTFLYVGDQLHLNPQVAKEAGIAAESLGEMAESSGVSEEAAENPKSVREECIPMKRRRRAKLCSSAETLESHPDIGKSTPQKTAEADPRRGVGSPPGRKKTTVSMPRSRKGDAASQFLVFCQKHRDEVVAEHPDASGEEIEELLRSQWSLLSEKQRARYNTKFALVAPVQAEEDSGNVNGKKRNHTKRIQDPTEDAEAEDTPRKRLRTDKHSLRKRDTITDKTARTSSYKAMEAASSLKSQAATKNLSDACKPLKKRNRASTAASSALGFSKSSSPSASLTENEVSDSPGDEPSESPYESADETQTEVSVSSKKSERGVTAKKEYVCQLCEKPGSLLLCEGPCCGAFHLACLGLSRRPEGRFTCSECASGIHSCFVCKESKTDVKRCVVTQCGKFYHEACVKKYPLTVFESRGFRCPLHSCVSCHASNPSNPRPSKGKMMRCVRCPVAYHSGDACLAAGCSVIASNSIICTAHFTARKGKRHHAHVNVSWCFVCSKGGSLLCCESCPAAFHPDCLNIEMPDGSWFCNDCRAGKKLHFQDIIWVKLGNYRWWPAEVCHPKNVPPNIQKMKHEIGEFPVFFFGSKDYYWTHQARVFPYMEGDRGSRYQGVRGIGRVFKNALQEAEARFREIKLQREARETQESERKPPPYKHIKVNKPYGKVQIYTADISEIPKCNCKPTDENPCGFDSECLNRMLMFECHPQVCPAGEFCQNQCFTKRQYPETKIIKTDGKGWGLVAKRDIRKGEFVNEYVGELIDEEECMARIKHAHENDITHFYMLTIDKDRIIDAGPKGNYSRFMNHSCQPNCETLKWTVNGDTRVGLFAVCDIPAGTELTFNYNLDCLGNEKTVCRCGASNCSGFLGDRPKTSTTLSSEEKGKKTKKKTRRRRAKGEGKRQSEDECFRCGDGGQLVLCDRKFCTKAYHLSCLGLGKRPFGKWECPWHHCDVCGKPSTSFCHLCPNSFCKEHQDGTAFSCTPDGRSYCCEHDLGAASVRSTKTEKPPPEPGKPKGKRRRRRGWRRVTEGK
# miR-122 sensor: miR-122 inhibition in Huh7 cells. Huh7 miR-122 Renilla luciferase sensor, 48 h; neutral wells = 0, positive control = 100. activation (reporter increase), % at 12.5 µM. 0.3% of 340,000 active. AID 602342;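 active = mean replicate activation score at least 90 and every replicate individually at or above 90; inconclusive = only one of the two criteria met; inactive = neither criterion met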;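 note: higher luciferase means less miR-122 activity so hits act as miR-122 inhibitors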
# DYRK1A inh: inhibitors of rat Dyrk1A kinase. 0.43% of 310,000 active. inhibition, % at 12.5 µM. Q63470. ADP-Glo luminescence, NFATc1 peptide;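 note: plate controls were vehicle with enzyme for no effect and no enzyme for full effect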
# Wnt act: Wnt/beta-catenin pathway activation | Wnt/beta-catenin reporter cell assay, activator, plate reader | activation, % at 9.35 µM | 1.2% of 300,000 active; in the data active = activation above about 30%, passing the limit was not always enough; inconclusive = no clear call, values can overlap the other calls;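 note: 0% = neutral control wells and 100% = positive control wells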
# * = called active by the depositor; ? = inconclusive; · = no result given; [ ] = remark or other dose. This is a sample that favours compounds with a hit; in the whole collection about 2.4% have one here. Cut-off read from the data, not from the text of the source, unless noted: active = inhibition above about 50%; inactive = the rest.
SMILES,INS-1E GSIS act,MITF act,NSD2 HMT inh,miR-122 sensor,DYRK1A inh,Wnt act
COc1ccc2oc(C(=O)Nc3nc(C)cs3)c(C)c2c1,-12.5,79.5,-1.8,0.0,-1.6,51.2*
CC(C)C(=O)Nc1nc(-c2ccccc2)ns1,·,134.8*,-1.6,-3.1,·,-5.4
C[C@@H]1CN([C@H](C)CO)C(=O)c2cccc(NC(=O)c3ccc(-c4nccs4)cc3)c2O[C@H]1CN(C)CC1CCCCC1,-13.0,·,·,-5.1[16.7 µM],·,·
CC=Cc1ccc2n(c1=O)C[C@@H]1[C@@H](CO)[C@H](C(=O)NCC(F)(F)F)[C@H]2N1C(=O)C1CC1 (mixture of isomers),17.5,·,·,12.9[16.7 µM],·,·
O=C(Nc1ccc(NC(=O)C23CC4CC(CC(C4)C2)C3)cn1)c1ccco1,·,96.2*,1.2,-4.8,-11.0,·
Cc1cc(C(=O)Nc2cccc3c2O[C@@H](CN(C)C)[C@H](C)CN([C@H](C)CO)C3=O)n(C)n1,13.2,·,·,2.9[16.7 µM],·,·
COc1ccc2c3c(n(C)c2c1)[C@@H](CO)N(CC1CCOCC1)CC31CN(C(=O)c2cccc(F)c2)C1,0.9,·,·,·,·,·
CCCN(C)C[C@@H]1OCCCC[C@H](C)Oc2ccc(NC(=O)Cc3ccccc3)cc2C(=O)N([C@@H](C)CO)C[C@@H]1C,-11.1,·,·,-2.2[16.7 µM],·,·
CCC(=O)Nc1ccc2c(c1)C(=O)N(C)[C@H]1CC[C@@H](CC(=O)NCCc3ccccc3)O[C@@H]1CO2,7.8,·,·,-2.3[16.7 µM],·,·
Cc1cc(C)nc(NC(N)=S)n1,5.6,1.5,-2.9,-14.1,-1.3,0.9
C[C@@H]1CN([C@H](C)CO)C(=O)c2cc(NC(=O)Cc3ccccc3)ccc2O[C@@H]1CN(C)S(=O)(=O)c1ccc(Cl)cc1,-6.5,·,·,98.6*[16.7 µM],·,·
Cc1ccc(CSCCNC(=O)c2ccc(N(C)S(=O)(=O)c3ccccc3)cc2)cc1,·,6.2,-1.4,-4.4,-1.4,·
C[C@@H]1CN([C@@H](C)CO)C(=O)c2cc(NS(=O)(=O)c3ccccc3)ccc2O[C@H]1CN(C)C(=O)Nc1cccc2ccccc12,12.6,·,·,-0.1[16.7 µM],·,·
Cc1cc(C(=O)NCCc2ccccc2)ccc1[N+](=O)[O-],-6.4,92.4*,1.7,-2.5,0.0,17.0
O=C(C[C@H]1CC[C@H]2[C@@H](COC[C@H](O)CN2CCC(F)(F)F)O1)NCC1CC1,10.1,·,·,-0.8[16.7 µM],·,·
CCCNC(=O)Nc1cccc(NC(C)=O)c1,12.1,-7.0,-2.6,-1.0,18.9,0.8
C[C@H]1CN([C@@H](C)CO)C(=O)c2cc(NC(=O)Cn3cnnn3)ccc2O[C@H]1CN(C)C(=O)Nc1ccc(C(F)(F)F)cc1,6.0,·,·,-2.2[16.7 µM],·,·
COc1cccc(-c2nnc(-c3ccc4ccccc4c3)o2)c1,6.8,55.7,-0.7,-4.8,2.8,51.1*
CO[C@H]1CN(C)C(=O)c2ccc(NC(=O)Nc3ccccc3F)cc2OC[C@H](C)NC[C@@H]1C,-0.2,·,·,5.3[16.7 µM],·,·
COC(=O)[C@H]1[C@H](CO)[C@H]2Cn3c(ccc(C4=CCCCC4)c3=O)[C@H]2N1C(=O)C1CC1,17.7,·,·,-5.5[16.7 µM],·,·
COc1ccc(/C=C/c2nnc(NC(=O)CSc3ccc(C)cc3)s2)cc1,14.6,12.9,-0.2,4.2,-6.3,26.7
Cc1ccc(-c2cc(C(=O)N3CCOCC3)c3cc(C)ccc3n2)cc1,2.6,28.3,-2.9,12.3,5.9,30.6*
COc1ccccc1Nc1nnc(SCC(=O)NC(=O)Nc2ccc3c(c2)OCCO3)s1,80.7*,-2.8,-2.3,·,-3.7,-2.4
CCC(=O)Nc1cc2nn(-c3ccc(OC)cc3)nc2cc1C,107.8*,31.0,1.3,1.3,-4.2,·
NC1=NC[C@H](Cc2ccccc2)N1CCCCC1CCCCC1,469.5*,6.7,·,·,5.4,-4.6
SMILES,INS-1E GSIS act,MITF act,NSD2 HMT inh,miR-122 sensor,DYRK1A inh,Wnt act
O=C(C[C@@H]1CC[C@H](NC(=O)C2CC2)[C@@H](CO)O1)NC1CCC1,3.9,·,·,-7.3[16.7 µM],·,·
COc1ccc(-c2csc(Nc3cccc(C)n3)n2)cc1C,-3.9,·,·,3.4,1.8,37.3*
COCC(=O)N(C)C[C@H]1Oc2ncc(C#Cc3ccccc3)cc2C(=O)N([C@@H](C)CO)C[C@H]1C,8.3,·,·,-3.9[16.7 µM],·,·
CC1=CSC2=NC(=O)/C(=C\c3cccn3-c3ccccc3)C(=N)N12,5.1,18.8,0.4,-5.9,-15.2,·
CC1CCCCC12NC(=O)N(CC(=O)NCc1cccs1)C2=O (stereo not drawn),5.6,·,-0.7,-0.8,·,-2.4
O=C(Nc1ccccc1)Nc1nnc(-c2cccs2)s1,69.2*,72.5,-0.9,14.4,-0.2,29.4
COc1cc2ccc(C(C)=NNC(N)=S)cc2cc1OC,67.1*,·,-0.3,·,·,-1.4
